Consider 90 compounds from PubChem BioAssay AID463173 (ICCB-Longwood Screening Facility, Harvard Medical School, 2010).

In all, about 52,000 compounds went through this assay and about 4,300 (8.3%) were called active. The full list was thinned out, with actives kept by preference. Unmarked numbers belong to inactive results. No stated cut-off is given here; in the data, active means survival mostly below about 52% (no sharp cut-off); inactive means mostly above about 56%.

This assay has as its system DeltatarO mutant. Description: growth inhibition of S. aureus wild type versus tarO mutant, primary screen, teichoic acid synthesis inhibitors, RN4220, OD600 (AID 463173). The settings on record: OD600, 18 h, stronger effect = lower value, screened at 18.75 µg/mL (by protocol).
As for `Clc1ccc(CN2CCc3nc(Nc4ccc5c(c4)OCCO5)ncc3C2)cc1`, the survival was 94%.

Consider `CC1=C(c2ccc(C(C)C)cc2)S(=O)(=O)NC1=NCc1ccccc1C`, for which the survival is 77%.

In the case of `Cc1ccc2nc(C)cc(C(=O)O)c2c1`, the survival is 99%.

As to `COc1ccc(-c2cc(-c3ccc(F)cc3)nc3c2COc2ccc(F)cc2-3)cc1`, the survival is 65%.

With `COc1ccc(Cl)cc1NC(=O)c1nc(S(C)(=O)=O)ncc1N(Cc1ccc(C)cc1)Cc1ccco1`, the survival was 103%.

On to `Cc1c(Cl)cccc1-n1ncc(C(=O)Nc2ccc3c(c2)OCCO3)c1C1CCN(C(=O)OC(C)(C)C)CC1`, for which the survival was 102%.

On to `Cc1ccc(CN(Cc2ccco2)C(=O)c2oc3cc(Br)ccc3c2C)cc1`, for which the survival is 43% (active).

On to `Cc1ccc2cccc(NC(=O)COc3ccccc3Cl)c2n1`, for which the survival was 179%.

On to `COc1cc(NC(=O)CCn2c(=O)oc3ccccc32)cc(OC)c1OC`, for which the survival is 62%.

As for `COc1cccc(C(=O)Nc2ccc(-c3nc4ccccc4s3)cc2Cl)c1`, the survival was 72%.

Turning to `Cc1ccc(CCNC(=O)c2cc3cc4cc(C)ccc4nc3s2)cc1`, the survival was 46% (active).

On to `Cc1cn2c(=O)cc(COC(=O)c3ccc(NC(=O)c4ccc(F)cc4)cc3)nc2s1`, for which the survival is 96%.

As to `Cc1cccc(N(CC(=O)NCCc2ccccc2)S(=O)(=O)c2ccccc2)c1C`, the survival is 56% (active).

In the case of `Cc1ccc(CNC(=O)C2COc3ccccc3C2)cc1` (stereo not given), the survival was 117%.

`CCCN(CCC)CCCNC(=O)Cn1ncc2c3ccccc3n(Cc3ccccc3F)c2c1=O`: the survival is 129%.

Regarding `Cn1c(=O)c2c(nc(N3CCOCC3)n2Cc2ccccc2)n(C)c1=O`, the survival was 52%.

Consider `Cc1cc(C)c2oc(C(=O)NCCc3ccc(S(N)(=O)=O)cc3)cc(=O)c2c1`, for which the survival was 63%.

On to `CCSc1ncc(Cl)c(C(=O)N2CCN(c3ccccc3OC)CC2)n1`, for which the survival was 76%.

Take `CC1CCN(c2nc3ccccc3nc2C(F)(F)F)CC1`: the survival was 75%.

As to `CC(NC(=O)C(=O)Nc1c2c(nn1-c1ccc(F)cc1)CSC2)c1ccccc1` (stereo not given), the survival is -2% (active).

`O=C(CSCc1cc(=O)c2cc(F)ccc2[nH]1)Nc1ccccc1Cl`: the survival was 94%.

As for `CCOc1ccc(OCC)c(NC(=O)C(NS(=O)(=O)c2cccs2)c2ccccc2)c1` (stereo not given), the survival was 66%.

Turning to `COCCn1c(SCC(=O)c2ccc(F)cc2)nc2cc(C(=O)NC3CCCC3)ccc2c1=O`, the survival is 94%.

With `Clc1cccc(CSc2nnc(C3CCNCC3)o2)c1`, the survival was 104%.

For `CCCc1cc(=O)oc2cc(C)c3c(-c4ccccc4)coc3c12`, the survival was 65%.

On to `Cc1cccc(NC(=O)CCn2nc(C)c3c(C)n(-c4ccccc4)nc3c2=O)c1C`, for which the survival is 57%.

Take `CCN(CC)c1cc(C)c2cc(NC(=O)c3ccc(OC)c(OC)c3)ccc2n1`: the survival was 35% (active).

Regarding `CCOc1ccc(N2CC(NC(=O)Cc3ccccc3)CC2=O)cc1` (stereo not given), the survival is 135%.

Regarding `COc1cccc(CNC(=O)CCCn2c(=O)c3cccn3c3ccc(F)cc32)c1OC`, the survival was 43% (active).

For `CCOc1ccc(-c2c(C)nn3c(C)c(C(=O)NCc4cccc(OC)c4)cnc23)cc1OCC`, the survival is 77%.

Turning to `Cc1ccc(C(=O)Nc2c(C)nc3ccccn3c2=O)cc1`, the survival is 74%.

In the case of `Cc1ccccc1CSc1nnc2[nH]c(=O)cc(C)n12`, the survival was 84%.

`Cc1nnc2c(N3CCN(c4ccccc4F)CC3)nc3ccc(C(=O)c4ccccc4)cc3n12`: the survival was 93%.

With `CCc1ccc(CN(Cc2ccco2)C(=O)c2ccccc2Cl)cc1`, the survival is 46% (active).

As to `Cc1ccc(S(=O)(=O)N(CCc2ccccc2)CC(=O)Nc2ccc(Br)cc2)cc1`, the survival was 75%.

As to `Cc1ccc(CNC(=O)C2CCN(c3nc4ccccc4n(C)c3=O)CC2)cc1`, the survival was 87%.

As for `CCCN1CC=C2C(C#N)=C(N)C(C#N)(C#N)C(c3ccc(OCC(N)=O)cc3)C2C1` (stereo not given), the survival is 81%.

Regarding `COc1ccc(N2CC(NC(=O)CCCc3ccccc3)CC2=O)cc1` (stereo not given), the survival is 32% (active).

In the case of `CCOC(=O)c1c(Nc2ccc(OC)cc2)nnc(-c2ccccc2)c1-c1ccccc1`, the survival is 7% (active).

In the case of `CCc1cccc2c(-c3ccccc3)nc(SCC(=O)Nc3ccccc3OC)nc12`, the survival is 109%.

For the compound `Cc1csc2nc(-c3cccc(NC(=O)c4ccccc4F)c3)cn12`, the survival is 126%.

As for `COc1cc(-c2noc(-c3ccc(N4CCOCC4)c([N+](=O)[O-])c3)n2)cc(OC)c1OC`, the survival was 66%.

As for `O=C(CN1C(=O)CCSc2ccccc21)Nc1ccc(C(F)(F)F)cc1`, the survival is 111%.

Take `CC(=O)c1cccc(NC(=O)c2nc(-c3ccccc3)n(-c3ccccc3)n2)c1`: the survival was 56%.

`Cc1ccc(NC(=O)C2CCN(c3nnc(C)c4c(C)n(-c5ccccc5)nc34)CC2)cc1Cl`: the survival is 71%.

Consider `Cc1cccc(CN2CCC(CNC(=O)Cn3ncc4c([nH]c5ccc(C)cc54)c3=O)CC2)c1`, for which the survival was 120%.

For `CN1CCc2c(sc(N)c2C(=O)O)C1`, the survival is 80%.

As to `COc1cccc(C2C(C(=O)Nc3ccccc3)=C(C)Nc3nc(-c4ccccc4)nn32)c1` (stereo not given), the survival is 57% (active).

`COc1ccc(Nc2nc(N)nc(CSc3nc4cc(OC)ccc4s3)n2)cc1`: the survival is 41% (active).

`CN(C)CCCNC(=O)C(=O)NCC(c1ccc2c(c1)OCO2)N1CCOCC1` (stereo not given): the survival is 106%.

For `Cc1cccc(CS(=O)(=O)c2ncc(Cl)c(C(=O)Nc3nnc(C(C)C)s3)n2)c1`, the survival was 28% (active).

With `Cc1ccc(C(=O)N(Cc2ccco2)Cc2ccco2)cc1`, the survival was 61%.

As to `CCc1ccccc1NC(=O)CC(c1ccc(F)cc1)N1Cc2ccccc2C1=O` (stereo not given), the survival is 117%.

As for `CCC1CCCCN1C(=O)CSc1n[nH]c(-c2ccccc2Cl)n1` (stereo not given), the survival is 102%.

Take `CCOc1cc(-c2nnc(SCC(=O)NCc3ccc(C)cc3)nc2-c2ccc(OC)c(OCC)c2)ccc1OC`: the survival is 78%.

Take `Cc1ccc2nc(-c3ccc(NC(=O)COc4ccccc4)cc3)sc2c1`: the survival is 68%.

As to `CCN(CC)C(=O)CN1C(=O)COc2ccc(S(=O)(=O)N3CCOCC3)cc21`, the survival was 78%.

With `CCN(CC)C(=O)Cn1c(C)c(C#N)c2ccccc21`, the survival is 96%.

For `CC1CCCCN1CC(=O)N1CCCc2c1c(=O)oc1ccc(OCc3ccccc3)cc21` (stereo not given), the survival is 77%.

Turning to `Cc1ccc(NC(=O)C2CCCN2S(=O)(=O)c2ccc3nc(-c4ccccc4)[nH]c3c2)cc1F` (stereo not given), the survival is 71%.

For `CCOC(=O)CC(NC(=O)CCc1c(C)nc2ncnn2c1C)c1ccc(OC(C)C)cc1` (stereo not given), the survival is 114%.

Turning to `O=C(CSc1nnc(Cc2ccccc2)o1)N(c1ccccc1)c1ccccc1`, the survival was 78%.

With `COc1ccc(OC)c(CNC(=O)c2c(C)oc3ncn(CC(C)C)c(=O)c23)c1`, the survival was 89%.

As to `C=CCn1c(=O)/c(=C2/Sc3ccccc3N2CC)s/c1=C1/C(=O)NN=C1C`, the survival was 89%.

`O=C(CSc1nnc2scc(-c3ccc(Cl)cc3)n12)Nc1cccc(C(F)(F)F)c1`: the survival is 58%.

Regarding `COc1ccc(/C=C/c2nc3ccccc3c(=O)n2-c2cccc(C(F)(F)F)c2)cc1`, the survival was 91%.

`COc1ccc(C2CC(=O)N(Cc3ccc(F)cc3)c3ccccc3S2)cc1` (stereo not given): the survival was 28% (active).

Regarding `Cc1ccc(NC(=O)c2sc3nc(-c4ccc(F)cc4)cn3c2C)c(C)c1`, the survival is 81%.

On to `CCOc1ccc(N(CC)S(=O)(=O)c2cc(Br)cc3c2N(C(C)=O)C(C)C3)cc1` (stereo not given), for which the survival is 60%.

`COc1ccc(N(C)C(=O)c2cn(C3CCCCC3)c(=O)c3c2c2ccccc2n3C)cc1`: the survival was 67%.

With `COc1ccccc1Nc1nc(C)nc(N)c1S(=O)(=O)c1ccccc1`, the survival is 84%.

In the case of `COc1cc(OC)cc(C(=O)Oc2c(Sc3ccccc3)c(C)nn2C(C)(C)C)c1`, the survival was 43% (active).

On to `CCc1oc(C(=O)O)cc1CN`, for which the survival was 97%.

On to `COc1ccc(S(=O)(=O)Nc2cccc(-c3ccc(N4CCCC4)nn3)c2)cc1F`, for which the survival was 85%.

Take `CCOc1ccc(CNC(=O)c2cnc3sc(N4CCCCCC4)nn3c2=O)cc1OC`: the survival is 83%.

For `Cc1ccc(CNC(=O)c2c(-c3ccc(F)cc3F)noc2C)o1`, the survival is 77%.

Consider `Cc1nn(C(=O)COc2ccc(Cl)cc2)c(C)c1Sc1ccccc1`, for which the survival was 87%.

In the case of `COc1ccc(NC(=O)Cn2ccn(-c3ccc(C)c(C)c3)c(=O)c2=O)cc1Cl`, the survival was 72%.

With `O=S(=O)(NCCS(=O)(=O)N1CCN(c2cccc(Cl)c2)CC1)c1ccc(F)cc1`, the survival is 83%.

Consider `CCOCCc1nn2c(=O)cc(COC(=O)Cc3ccccc3)nc2s1`, for which the survival is 17% (active).

Turning to `COc1ccccc1N1CCN(c2ncnc3c2c(-c2ccccc2)cn3-c2cccc(C)c2)CC1`, the survival is 70%.

For the compound `CC(=O)c1ccc(NC(=O)c2ncn(-c3ccccc3)n2)cc1`, the survival was 34% (active).

In the case of `COc1ccc2oc(-c3ccc(C)c(NC(=O)c4ccc5c(c4)OCCO5)c3)nc2c1`, the survival is 70%.

Consider `Cn1c(=O)c2c(-c3ccc(Cl)cc3)n(Cc3ccc(Cl)cc3)cc2n(C)c1=O`, for which the survival is 56%.

Regarding `CC(=O)c1ccc(NC(=O)COc2ccccc2-c2nc(C)no2)cc1`, the survival was 95%.

Take `Cc1ccc(Cl)cc1NC(=O)C(C)n1nc(-c2ccccc2)ccc1=O` (stereo not given): the survival is 20% (active).

As to `COc1ccc2nc(NC(=O)c3cc(=O)c4ccccc4o3)sc2c1`, the survival is 50%.

Take `COC(=O)c1cc(NC(=O)Cn2nc(C)n3cccc3c2=O)cc(C(=O)OC)c1`: the survival is 87%.

On to `CCOC(=O)C1CCCN(C(=O)c2cc3c(=O)n(C)c4ccccc4c3s2)C1` (stereo not given), for which the survival is 44% (active).

Take `CCOc1ccc(NC(=O)CCc2c(C)nc3cc(-c4ccc(Cl)cc4)nn3c2C)cc1`: the survival was 35% (active).
